PMC6451091, “NextPBM: a platform to study cell-specific transcription factor binding and cooperativity”
In all, about 3,700 sequences were measured (“z-score”: median about 4, highest 2% from about 8.4 on). The sample holds the highest values, similar sequences and a random draw of the others, so the mix is not that of the screen.

Columns and labels:
PU.1 (IVT) [1] = molecular target: PU.1 (IVT) (UniProt P17947 1-270); assay: protein-binding microarray (PBM); 20 mM HEPES pH 7.9, 100 mM NaCl, 1 mM DTT, 0.2 mg/mL BSA, 0.02% Triton X-100, 2% milk, 0.4 mg/mL salmon testes DNA; 1 h; temperature not stated; high values mean tight binding; conditions: dsDNA, one strand shown
Procedure, shortened: (§1)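 Full-length untagged PU.1 was made by coupled human in vitro transcription/translation. It was bound for 1 h to custom double-stranded DNA microarrays carrying 20-bp genomic sites and single-nucleotide variants, 10 probes per site (5 per orientation). The binding buffer was HEPES pH 7.9 with 100 mM NaCl, 2% milk and salmon testes DNA. Bound protein was detected with anti-PU.1 and then a fluorescent secondary antibody. Binding is a z-score from scanned fluorescence after linear-regression normalisation.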

PU.1 (IVT) [2] = molecular target: PU.1 (IVT) (UniProt P17947 1-270); assay: as above; conditions: dsDNA, one strand shown; remark: listed apart in the source
Procedure, shortened: as §1

Sequence | binding signal (PU.1 (IVT) [1]) | binding signal (PU.1 (IVT) [2])
GCCTAGCACAAAAAGGGGAAGTCAAATTGGTGCTAGGTCTTGATTCGCTTGACGCTGCTG | 8.09 z-score | –
GCCTAGCACAAAAAGGGGAAGTTGGGGATGTGCTAGGTCTTGATTCGCTTGACGCTGCTG | 8.45 z-score | –
GCCTAGCACAAAAAGGGGAAGTGATGGCGGTGCTAGGTCTTGATTCGCTTGACGCTGCTG | 8.22 z-score | –
GCCTAGCACAAAAGGAGGAAGTACTGTGAGTGCTAGGTCTTGATTCGCTTGACGCTGCTG | 7.12 z-score | –
GCCTAGCACAAAAAGGGGAAGTCAATTTTGTGCTAGGTCTTGATTCGCTTGACGCTGCTG | 8.55 z-score | –
GCCTAGCACAAAGAAGGGAAGTGACTTGCGTGCTAGGTCTTGATTCGCTTGACGCTGCTG | 3.86 z-score | –
GCCTAGCACAAAAAAGGGAAGTGGATGCTGTGCTAGGTCTTGATTCGCTTGACGCTGCTG | 7.67 z-score | –
GCCTAGCACAAAAAGGGGAAGTACTGCGAGTGCTAGGTCTTGATTCGCTTGACGCTGCTG | 8.58 z-score | –
GCCTAGCACAAAAAAAGGAAGTCTGTTTTGTGCTAGGTCTTGATTCGCTTGACGCTGCTG | – | 6.43 z-score
GCCTAGCACAAAAAAGGGAAGTGCAAGATGTGCTAGGTCTTGATTCGCTTGACGCTGCTG | 7.79 z-score | –
GCCTAGCACAAAAAGGGGAAGTGACTTTCGTGCTAGGTCTTGATTCGCTTGACGCTGCTG | 8.66 z-score | –
GCCTAGCACAAAAAAGGGAAGTGAAGTACGTGCTAGGTCTTGATTCGCTTGACGCTGCTG | 7.2 z-score | –
GCCTAGCACTTAAACAGGAAGTGTGTAATGTGCTAGGTCTTGATTCGCTTGACGCTGCTG | 5.79 z-score | –
GCCTAGCACTTAAGGAGGAACTGAAACCAGTGCTAGGTCTTGATTCGCTTGACGCTGCTG | – | 2.65 z-score
GCCTAGCACTAAAGGAGGAACTGAAAACAGTGCTAGGTCTTGATTCGCTTGACGCTGCTG | – | 3.62 z-score
GCCTAGCACTAAAAGAGGAACTGAAACCAGTGCTAGGTCTTGATTCGCTTGACGCTGCTG | 6.72 z-score | –
GCCTAGCACCTGCAAAGGAAGTCTGGGCCGTGCTAGGTCTTGATTCGCTTGACGCTGCTG | – | 0.767 z-score
GCCTAGCACTGGAAGAGGAAGTTGGTTTTGTGCTAGGTCTTGATTCGCTTGACGCTGCTG | 7.15 z-score | –
GCCTAGCACCATTTGTAGAAGTACTGTGCGTGCTAGGTCTTGATTCGCTTGACGCTGCTG | – | 0.808 z-score
GCCTAGCACAAAAAGCAGAAGTGTTCTGTGTGCTAGGTCTTGATTCGCTTGACGCTGCTG | 6.88 z-score | –
GCCTAGCACAAAAAGGGGAAGTCTGGACTGTGCTAGGTCTTGATTCGCTTGACGCTGCTG | 7.65 z-score | –

Sequence | binding signal (PU.1 (IVT) [1]) | binding signal (PU.1 (IVT) [2])
GCCTAGCACAAAAAGGGGAAGTGCTTTCTGTGCTAGGTCTTGATTCGCTTGACGCTGCTG | 8.76 z-score | –
GCCTAGCACAAAAAGGGGAAGTGTGCTGCGTGCTAGGTCTTGATTCGCTTGACGCTGCTG | 8.33 z-score | –
GCCTAGCACAGAAAAAGGAAGTGGAATTTGTGCTAGGTCTTGATTCGCTTGACGCTGCTG | 6.29 z-score | –
GCCTAGCACGAAATGAGGAAGTGAAATTGGTGCTAGGTCTTGATTCGCTTGACGCTGCTG | 8.42 z-score | –
GCCTAGCACGAAAAGAGGAAGTGGAATTTGTGCTAGGTCTTGATTCGCTTGACGCTGCTG | 8.92 z-score | –
GCCTAGCACGAAAAGAGGAAGTCAAATTTGTGCTAGGTCTTGATTCGCTTGACGCTGCTG | 8.44 z-score | –
GCCTAGCACGAAAAGAGGAAGTCAGAAATGTGCTAGGTCTTGATTCGCTTGACGCTGCTG | 8.35 z-score | –
GCCTAGCACGAAAAGAGGAAGTCAGACTAGTGCTAGGTCTTGATTCGCTTGACGCTGCTG | 8.15 z-score | –
GCCTAGCACGAAAAGAGGAAGTCGAATTAGTGCTAGGTCTTGATTCGCTTGACGCTGCTG | 8.06 z-score | –
GCCTAGCACGAAATGAGGAAGTGCTAGTGGTGCTAGGTCTTGATTCGCTTGACGCTGCTG | 8.07 z-score | –
GCCTAGCACGAAAAGAGGAAGTCAAACTTGTGCTAGGTCTTGATTCGCTTGACGCTGCTG | 8.22 z-score | –
GCCTAGCACGAAAAGAGGAAGTCAAATTCGTGCTAGGTCTTGATTCGCTTGACGCTGCTG | 8.31 z-score | –
GCCTAGCACGGAAAGAGGAAGTCAAAAATGTGCTAGGTCTTGATTCGCTTGACGCTGCTG | 7.85 z-score | –
GCCTAGCACGAAATGAGGAAGTGGCTGGTGTGCTAGGTCTTGATTCGCTTGACGCTGCTG | 7.9 z-score | –
GCCTAGCACAAAAAAAGGAAATGAAAGTAGTGCTAGGTCTTGATTCGCTTGACGCTGCTG | 3.32 z-score | –
GCCTAGCACGTCAAAAAAAGGAAAAAGCCGTGCTAGGTCTTGATTCGCTTGACGCTGCTG | – | 0.885 z-score
GCCTAGCACAAGAAGCGGAAGTGAAAGACGTGCTAGGTCTTGATTCGCTTGACGCTGCTG | 6.8 z-score | –
GCCTAGCACAGAAAAAGGAACTGGCTAGAGTGCTAGGTCTTGATTCGCTTGACGCTGCTG | – | 3.75 z-score
GCCTAGCACCAAAAGAGGAAGTGAGAAGCGTGCTAGGTCTTGATTCGCTTGACGCTGCTG | 8.31 z-score | –
GCCTAGCACGAAAACAGGAAGTGACTGTTGTGCTAGGTCTTGATTCGCTTGACGCTGCTG | 8.08 z-score | –
GCCTAGCACGAAGAGAGGAAGTGAAATTGGTGCTAGGTCTTGATTCGCTTGACGCTGCTG | – | 5.29 z-score

Sequence | binding signal (PU.1 (IVT) [1]) | binding signal (PU.1 (IVT) [2])
GCCTAGCACGAAATGAGGAAGTGATTAGGGTGCTAGGTCTTGATTCGCTTGACGCTGCTG | 8.13 z-score | –
GCCTAGCACGAAAAGAGGAAATGAGAGAGGTGCTAGGTCTTGATTCGCTTGACGCTGCTG | – | 5.36 z-score
GCCTAGCACGAAAAGAGGAAGTCAAATTGGTGCTAGGTCTTGATTCGCTTGACGCTGCTG | 8.37 z-score | –
GCCTAGCACGAAATGAGGAAGTTGAGAGCGTGCTAGGTCTTGATTCGCTTGACGCTGCTG | 8.36 z-score | –
GCCTAGCACGAAATGAGGAAGTACCTAAAGTGCTAGGTCTTGATTCGCTTGACGCTGCTG | 8.71 z-score | –
GCCTAGCACGAAATGAGGAAGTTGGTGCTGTGCTAGGTCTTGATTCGCTTGACGCTGCTG | 8.11 z-score | –
GCCTAGCACGAAAAAAGGAAGTCAAATTGGTGCTAGGTCTTGATTCGCTTGACGCTGCTG | – | 5.97 z-score
GCCTAGCACGAAATGAGGAAGTGTAAACAGTGCTAGGTCTTGATTCGCTTGACGCTGCTG | 7.49 z-score | –
GCCTAGCACGAAAAGAGGAAGTGAAATTGGTGCTAGGTCTTGATTCGCTTGACGCTGCTG | 8.72 z-score | –
GCCTAGCACGAAGAGAGGAAGTCAAATTGGTGCTAGGTCTTGATTCGCTTGACGCTGCTG | – | 4.29 z-score
GCCTAGCACGAAAAGAGGAAATGAAATTGGTGCTAGGTCTTGATTCGCTTGACGCTGCTG | – | 6.51 z-score
GCCTAGCACGAAATAGGGAAGTGTGAGTTGTGCTAGGTCTTGATTCGCTTGACGCTGCTG | 6.74 z-score | –
GCCTAGCACTGAGAGGGGAAGTGGCAGCTGTGCTAGGTCTTGATTCGCTTGACGCTGCTG | – | 4.01 z-score
GCCTAGCACTGGAGGAGGAACTGAAATACGTGCTAGGTCTTGATTCGCTTGACGCTGCTG | 2.94 z-score | –
GCCTAGCACTGAAAGGGGAAGTCAGATAGGTGCTAGGTCTTGATTCGCTTGACGCTGCTG | – | 6.45 z-score
GCCTAGCACCAAATGAGGAACTGATGCGAGTGCTAGGTCTTGATTCGCTTGACGCTGCTG | 6.15 z-score | –
GCCTAGCACCAAAGGAGGAACTGAAACCAGTGCTAGGTCTTGATTCGCTTGACGCTGCTG | – | 3.2 z-score
GCCTAGCACTGAAAGGGGAAGTGGGTGCCGTGCTAGGTCTTGATTCGCTTGACGCTGCTG | – | 6.37 z-score
GCCTAGCACCGAAAGGGGAAGTGCTAAGCGTGCTAGGTCTTGATTCGCTTGACGCTGCTG | 6.82 z-score | –
GCCTAGCACGAAAAGAGGAAGTCAAACTGGTGCTAGGTCTTGATTCGCTTGACGCTGCTG | 7.89 z-score | –
GCCTAGCACGAAAAGAGGAAGTCAATTTGGTGCTAGGTCTTGATTCGCTTGACGCTGCTG | 8.54 z-score | –

Sequence | binding signal (PU.1 (IVT) [1]) | binding signal (PU.1 (IVT) [2])
GCCTAGCACGGAAAGAGGAAGTCAAATTGGTGCTAGGTCTTGATTCGCTTGACGCTGCTG | 7.8 z-score | –
GCCTAGCACTACCCTTTAAAAATAGTTCAGTGCTAGGTCTTGATTCGCTTGACGCTGCTG | – | 0.827 z-score
GCCTAGCACAGAGAGAGGAAGTGATTACAGTGCTAGGTCTTGATTCGCTTGACGCTGCTG | 4.98 z-score | –
GCCTAGCACTTCAGGGGGAAGTACTGTGTGTGCTAGGTCTTGATTCGCTTGACGCTGCTG | – | 3.94 z-score
GCCTAGCACCACAAGAGGAAGTCCCACAAGTGCTAGGTCTTGATTCGCTTGACGCTGCTG | – | 3.93 z-score
GCCTAGCACTCCAGGAGGAACTACTGTGTGTGCTAGGTCTTGATTCGCTTGACGCTGCTG | 2.59 z-score | –
GCCTAGCACAGAAAGAGGAAGTTGGCTCTGTGCTAGGTCTTGATTCGCTTGACGCTGCTG | 8.56 z-score | –
GCCTAGCACAGAGAGGGGAAGTGACTTGCGTGCTAGGTCTTGATTCGCTTGACGCTGCTG | 4.95 z-score | –
GCCTAGCACAGAAAGAGGAAGTCCTCTCTGTGCTAGGTCTTGATTCGCTTGACGCTGCTG | 8.3 z-score | –
GCCTAGCACAGAAAGAGGAACTGAAAAGTGTGCTAGGTCTTGATTCGCTTGACGCTGCTG | 6.62 z-score | –
GCCTAGCACACAGAGAGGAAGTAGATAAAGTGCTAGGTCTTGATTCGCTTGACGCTGCTG | – | 4.75 z-score
GCCTAGCACAGAAAGGGGAAGTGACTTGCGTGCTAGGTCTTGATTCGCTTGACGCTGCTG | 8.13 z-score | –
GCCTAGCACAGAGAGAGGAAGTGAGCTCTGTGCTAGGTCTTGATTCGCTTGACGCTGCTG | – | 4.31 z-score
GCCTAGCACAGAAAGAGGAAGTGTAAAAAGTGCTAGGTCTTGATTCGCTTGACGCTGCTG | 8.57 z-score | –
GCCTAGCACAGAAAGAGGAAGTGACTTGCGTGCTAGGTCTTGATTCGCTTGACGCTGCTG | 8.54 z-score | –
GCCTAGCACAGAAAGAGGAAGTAGATATTGTGCTAGGTCTTGATTCGCTTGACGCTGCTG | 8.76 z-score | –
GCCTAGCACAGGAAGAGGAAGAGGAAGAAGTGCTAGGTCTTGATTCGCTTGACGCTGCTG | – | 4.95 z-score
GCCTAGCACAGAGAGAGGAAGTGAAAGTAGTGCTAGGTCTTGATTCGCTTGACGCTGCTG | – | 4.81 z-score
